ALDH1A1 block: inhibitors of human aldehyde dehydrogenase 1A1 | P00352 | Purified ALDH1A1, NADH fluorescence, propionaldehyde substrate | Potency, µM (series often up to 75.3 µM), most hits filed as inhibitors | 220,000 tested, 7.3% active | AID 1030; active = well fitted inhibition curve with a large enough effect, not every such curve was filed as active; inconclusive = small, poorly fitted or top-dose-only effect, or another doubt; inactive = no such curve, though single readings can be large or run the other way
Target sequence (P00352 whole entry, looked up): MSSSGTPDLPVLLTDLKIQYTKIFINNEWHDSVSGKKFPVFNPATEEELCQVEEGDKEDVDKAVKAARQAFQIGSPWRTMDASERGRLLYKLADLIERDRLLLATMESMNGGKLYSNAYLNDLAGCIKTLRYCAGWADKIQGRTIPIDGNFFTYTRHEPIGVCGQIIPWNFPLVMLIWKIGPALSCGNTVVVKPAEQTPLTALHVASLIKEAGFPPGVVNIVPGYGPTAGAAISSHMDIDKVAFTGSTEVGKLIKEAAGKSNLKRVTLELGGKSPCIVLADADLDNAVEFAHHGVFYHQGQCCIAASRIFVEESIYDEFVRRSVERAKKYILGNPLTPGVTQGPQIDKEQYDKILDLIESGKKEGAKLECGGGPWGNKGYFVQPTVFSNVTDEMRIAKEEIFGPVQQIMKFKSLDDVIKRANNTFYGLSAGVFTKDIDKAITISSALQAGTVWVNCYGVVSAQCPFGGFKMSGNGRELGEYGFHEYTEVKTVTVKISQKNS
NPSR antagonist: neuropeptide S receptor (human) antagonism, cAMP; Q6W5P4; CHO-NPSR cells, cAMP TR-FRET, antagonist mode; Potency, µM (series often up to 38.3 µM), actives largely listed as inhibitors; 220,000 tested, 1% active; AID 1461; also: nearly all actives have a fitted effect of over 50% in size
KDM4E inh: inhibitors of human JMJD2E histone demethylase; JMJD2E catalytic domain, FDH-coupled NADH fluorescence (FDH is formaldehyde dehydrogenase); Potency, µM (top dose mostly 57.1 µM), actives largely listed as inhibitors; 230,000 tested, 1.6% active; AID 2147; active = well fitted inhibition curve with a large enough effect, not every such curve was filed as active; inconclusive = small, poorly fitted or top-dose-only effect, or another doubt; inactive = no such curve, though single readings can be large or run the other way; also: nearly all actives have a fitted effect of over 50% in size
RGS12 GoLoco inh: blocks human Gai1 binding to RGS12 GoLoco peptide, red readout | Gai1:RGS12 GoLoco peptide FP, rhodamine, 10 min | P63096 | AID 880 | 230,000 tested, 0.44% active | Potency, µM (titrated, usually from 61.6 µM), actives largely listed as inhibitors; active = well fitted inhibition curve with a large enough effect, not every such curve was filed as active; inactive = no such curve, though single readings can be large or run the other way; also: nearly all actives have a fitted effect of over 30% in size
FBPA coupling cs: coupling enzyme interference in Giardia aldolase counter-screen. AID 2472. 290,000 tested, 0.67% active. coupling enzyme system counterscreen, AmpLite Red fluorescence. activity change, negative = inhibition, % at 58.2 µM, hits read low; in the data active = activity change below about -30%
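Compounds tested against the coupling enzymes alone at 57.5 uM final; readout was AmpLite Red fluorescence (525/598 nm) after 20 min at RT.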
Sfp inh: inhibitors of Bacillus subtilis Sfp phosphopantetheinyl transferase | Biochemical Sfp PPTase activity, qHTS | Potency, µM, actives largely listed as inhibitors | 310,000 tested, 3.5% active | AID 1490;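 also: the enzyme is Sfp with the accession as filed and its product quenches rhodamine fluorescence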
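Fluorescence-quenching assay: 15 nM Sfp-PPTase preincubated 15 min at room temperature with compound, then 5 uM rhodamine-CoA and 12.5 uM BHQ-2-labelled YbbR peptide added. Fluorescence (ex 525/em 598 nm) read at start and after 30 min; difference gives rate.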
Hits are given with their value; . = inactive; ? = inconclusive; / = not tested or not shown; ! = not active in a repeat; [ ] = remark or other dose. Rows were chosen to be rich in hits. Some 8.5% of all compounds tested hit in one or more screens of this group. Unless noted, calls follow the shape of the dose curve; as a rule, active = well fitted curve in the direction sought with a large enough effect; inconclusive = small, poorly fitted or top-dose-only effect, or another doubt; inactive = no such curve, though single readings can be large; an effect the other way counts as inactive or inconclusive.

SMILES	ALDH1A1 block	NPSR antagonist	KDM4E inh	RGS12 GoLoco inh	FBPA coupling cs	Sfp inh
CN1C(=O)CC2(C=CC(=O)C=C2OC(=O)c2ccccc2)c2ccccc21 (stereo unspecified)	/	/	/	/	.	.
CNC1=C(Cl)C(=O)c2ccncc2C1=O	.	/	?	.	.	.
CC(C)CC(=O)NNC(=S)Nc1ccc(S(N)(=O)=O)cc1	11.2µM	.	.	.	.	20µM
C[C@@H](CCc1ccc(O)cc1)NCCc1ccc(O)c(O)c1	.	/	20µM	.	.	56µM!
NC(N)=N/N=C/c1ccc(OCc2ccccc2)c(OCc2ccccc2)c1	/	/	/	/	.	56µM
N#Cc1cnn(-c2nc(SCc3ccccc3)nc3sc4c(c23)CCCC4)c1N	8.9µM	.	.	.	.	.
CC(=O)C1=C(C)NC(SCC(N)=O)=C(C#N)C1c1cccnc1 (stereo unspecified)	?	.	.	.	.	.
Cc1ccc2cc(C(c3nnnn3C(C)(C)C)N3CCCC3)c(=O)[nH]c2c1C (stereo unspecified)	?	.	?	.	.	45µM
CCOC(=O)N1CCC(N2CCCC(C(=O)c3cccc(OC)c3)C2)CC1 (stereo unspecified)	/	.	.	.	.	.
COC(=O)c1sc2nc(C)nc(SCC(=O)N3CCC(C(=O)O)CC3)c2c1C	?	.	?	.	.	.
O=C(CCl)Nc1cccn2ncnc12	3.2µM	.	?	.	.	.
COc1ccccc1/C=C/C(=O)NC(=S)Nc1ccc(S(=O)(=O)N(C)c2ccccc2)cc1	28µM	.	.	.	.	.
CCOC(=O)C1=C(C)NC(SCC(=O)OC)=C(C#N)C1c1ccc(C(=O)OC)cc1 (stereo unspecified)	?	?	?	.	.	56µM
S=C(NNc1ccnc2cc(Cl)ccc12)Nc1ccc(Cl)cc1Cl	/	.	?	.	.	20µM
O=C(O)c1cc(N/N=C/c2ccc(-c3ccc(F)cc3)o2)ccc1Cl	/	/	/	/	.	.
COc1cc(OC)cc(C(=O)Nc2ccc(-c3nc4ccccc4o3)cc2)c1	?	.	?	.	.	8.91µM
CC(C)N1CC=C2C(C#N)=C(N)C(C#N)(C#N)C(c3ccccc3)C2C1 (stereo unspecified)	?	.	?	.	.	.
CC(=O)/C=C(\C)Nc1ccccc1O	/	.[7.67 µM]	?	.	.	?
Cc1ccc(NC(=O)CN(C)C(=O)C2CC(=O)N(Cc3ccccc3)C2)cc1 (stereo unspecified)	/	/	/	/	/	.
CC(C)n1c(=S)[nH]c2scc(-c3cccs3)c2c1=O	13µM	.	.	.	.	40µM
Oc1ccc(/C=N/NC2=NCCCCC2)cc1	18µM	.	.	.	.	.
CCC(Sc1ccccn1)C(=O)Nc1cccc([N+](=O)[O-])c1 (stereo unspecified)	.	.	?	.	.	56µM
Cc1ccc(CN(C)C(=O)c2ccccc2Oc2ccccc2)o1	10µM	.	.	.	.	14µM
NCCCC[C@H]1CNC(=O)C(=O)N1CCC12CC3CC(CC(C3)C1)C2	/	.	.	.	.	.
CC(Oc1ccc(F)cc1)C(=O)NN (stereo unspecified)	5µM	.	.	.	.	.
SMILES	ALDH1A1 block	NPSR antagonist	KDM4E inh	RGS12 GoLoco inh	FBPA coupling cs	Sfp inh
O=C(NCC1CCCO1)c1cccc(C(=O)NCC2CCCO2)c1 (stereo unspecified)	/	/	/	/	.	.
CNC(=O)COC(=O)[C@@H](Nc1ccc(S(=O)(=O)N2CCOCC2)cc1[N+](=O)[O-])C(C)C	?	.	.	.	.	.
CN(c1ccccc1)S(=O)(=O)c1ccc(NC(=S)NC(=O)c2ccccc2)cc1	10µM	?	.	.	.	.
O=C(CCNc1cccc(Cl)c1)c1ccco1	7.08µM	.	.	.	.	.
O=C(Cc1sc(Nc2ccccc2)nc1-c1ccccc1)NCc1ccccc1	.	?	.	/	.	?
COc1ccc(-n2c(O)c(/C=N/NS(=O)(=O)c3ccc(C)c([N+](=O)[O-])c3)c3ccccc3c2=O)cc1OC	?	.	?	.	.	.
Cc1ccc(C(=S)N2CCN(Cc3ccccc3)CC2)cc1	?	.	.	.	.	11.2µM
O=C(Nc1cccc([N+](=O)[O-])c1)Nc1cccs1	.	.	.	.	.	.
C/C(=N/O)c1ccc2cc(Br)c3ccccc3c2c1	.[13.5 µM]	/	/	.[14.2 µM]	/	/
CCC(C(=O)Nc1cc(Cl)ccc1OC)c1ccccc1 (stereo unspecified)	22µM	?	.	.	.	.
Cc1ccc(NC(=O)COC(=O)CCC(=O)c2ccc(C(C)(C)C)cc2)c([N+](=O)[O-])c1	0.5µM	.	.	.	.	.
CC(=O)N1CCc2c(sc(NC(=O)c3ccc([N+](=O)[O-])o3)c2C#N)C1	3.16µM	2.51µM	.	.	.	10µM
Brc1ccccc1/C=N/Nc1ccc2ccccc2n1	.	.	.	.	.	40µM
Oc1cccc(C(=S)N2CCC(Cc3ccccc3)CC2)c1	/	/	/	/	.	35.5µM
O=C(/C=C/c1ccco1)N1CCN(c2ccc(F)cc2)CC1	/	.	.	.	.	18µM
CCCCNC(=S)NCC(c1ccccc1)c1c[nH]c2ccccc12 (stereo unspecified)	/	/	/	/	.	.
C/C(CC1(O)C(=O)N(Cc2ccccc2)c2ccccc21)=N\O (stereo unspecified)	1.6µM	.	.	.	.	.
O=C(CSc1ccc(-c2ccccc2)nn1)NC1CCCCC1	/	/	/	/	.	.
O=C(COC(=O)CCCNC(=O)c1ccc(Cl)cc1)NCc1ccccc1Cl	4.5µM	?	.	.	.	.
O=C(Cc1ccccc1F)Nc1nc(-c2cccnc2)cs1	25.1µM	.	.	.	.	.
O=C(COc1ccc2ccccc2c1)N[C@@H](C(=O)O)c1ccc(O)cc1	/	/	/	/	.	.
O=C(O)/C=C(/C(=O)O)[C@]12CCN3CC4=CCO[C@@H]5CC(=O)N[C@@H]1C5[C@H]4C[C@H]32 (stereo partly specified)	.[13.5 µM]	/	/	.[14.2 µM]	/	/
O=C(OC1CCOC1=O)c1ccc(S(=O)(=O)N2CCCCCC2)cc1 (stereo unspecified)	?	.	.	.	.	.
COc1ccc(C2NC(=O)NC(O)(C(F)(F)F)C2C(=O)c2ccc(C)cc2)cc1 (stereo unspecified)	17.8µM	.	.	/	.	.
Cc1oc2c(c(C)cc3oc(=O)c(CC(=O)N[C@@H](CCCNC(N)=O)C(=O)O)c(C)c32)c1C	/	/	/	/	.	.
SMILES	ALDH1A1 block	NPSR antagonist	KDM4E inh	RGS12 GoLoco inh	FBPA coupling cs	Sfp inh
O=C(NCCc1ccccc1)c1ccc(=O)oc1	.	.	.	.	.	.
Cc1ccc(/C=N/NC(=O)c2nnn(-c3nonc3N)c2CSc2ccc(Cl)cc2)o1	/	/	/	/	.	.
COc1ccc(CCNC(=O)C(=O)NCCOc2ccccc2)cc1OC	4µM	.	.	.	.	.
CC(=O)N(c1ccccc1)C1SC(=O)N(c2ccccc2)C1=O (stereo unspecified)	0.631µM	.	.	.	.	.
Nc1nc(-c2ccc3c(c2)OCCO3)c(CC(=O)O)s1	/	/	/	/	.	.
CCN(CC)c1ccc(NC(=O)COC(=O)c2cccs2)cc1	.	.	.	2µM	.	.
Cc1cc(C)c2c(NC(=O)CCl)nn(C)c2n1	?	.	?	.	.	.
CCCCCC(=O)NNC1CC(=O)N(c2ccccc2)C1=O (stereo unspecified)	/	.	.	.	.	.
